An excerpt weighted towards active compounds, which were near 18% of everything screened.
TGFb inhibitor: TGF-b pathway inhibition; HepG2 CAGA-GFP TGF-b/SMAD3 reporter, GFP fluorescence, 18 h; TGF-beta stimulated, 500 pg/mL final; Potency, µM (highest dose often 46.1 µM), for the others: top-dose activity, negative = inhibition, hits mostly inhibitors; 1.2% of 410,000 active; AID 588855; note: potency is the fitted concentration of half-maximal effect; % is set by controls: 0 for no effect and ±100 for the full control effect; nearly all actives have a fitted effect of over 65% in size
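Read-out: total well GFP (ex488/em500-530) summed from mean per-cell fluorescence. Cells: HEPG2 CAGA-GFP, 1% FBS DMEM, 18 h at 37 degrees C with 500 pg/mL final TGF-beta. Unstimulated wells served as the full-inhibition control; stimulated DMSO wells = 0%.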
TDP1 cell CPT: DT40-hTDP1 cell growth loss with CPT; AID 686979; Potency, µM (highest dose often 46.2 µM), for inactives: at the top dose activity change, negative = growth inhibition, hits mostly inhibitors; chicken DT40 Tdp1-/-;hTDP1 cells + 20 nM CPT, ATP luminescence, 48 h; 12% of 420,000 active; note: potency is the fitted concentration of half-maximal effect; % is set by controls: 0 for no effect and ±100 for the full control effect; nearly all actives have a fitted effect of over 55% in size
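Chicken DT40 Tdp1-/- cells stably complemented with human TDP1 were seeded at 400 cells/well in medium containing 20 nM camptothecin, exposed to pin-transferred compounds, and grown at 37 °C for at least 48 hr. Viability was read as ATP luminescence.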
HepG2 tox: counter-screen for TGF-b inhibitors: cytotoxicity in HepG2 cells; HepG2 CAGA-GFP viability, ATP luminescence, 18 h; Potency, µM (highest dose often 46.1 µM), for inactives: at the top dose activity change, negative = cytotoxicity, most hits filed as cytotoxic; 0.76% of 410,000 active; AID 588856; note: potency is the fitted concentration of half-maximal effect
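CellTiter-Glo luminescence gave cytotoxicity after 18 hours at 37 degrees C. The cells were HepG2 CAGA-GFP in 1% FBS DMEM, stimulated with 500 pg/mL TGF-beta after compound addition. %Activity was normalised to no-cell wells (complete cell-killing) and DMSO (no toxicity), and curves were fitted and classified.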
IL-1B inflam inh: inflammasome signaling inhibition, IL-1 beta readout; activity change, % at 57.5 µM; 4.7% of 360,000 active; THP-1 LPS/ATP IL-1B secretion, AlphaLISA, 16 h; stronger effect = lower value; AID 743279; in the data active = activity change below about -50%; inconclusive = mostly about -30% to -49%; note: % is set by controls: 0 for no effect and ±100 for the full control effect
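Secreted IL-1B measured by AlphaLISA bead assay after 16 h compound exposure of THP-1 cells; compounds (final up to 57.5 uM) added 1 h before LPS (250 ng/mL) and ATP (1.25 mM) stimulation; lower signal means less secretion.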
DT40 TDP1 no CPT: qHTS for Inhibitors of human tyrosyl-DNA phosphodiesterase 1 (TDP1): qHTS in cells in absence of CPT; DT40 Tdp1-/- hTDP1 cells, no CPT, ATP luminescence, 48 h; Potency, µM (highest dose often 46.2 µM), for the others: at the top dose activity change, negative = growth inhibition, most hits filed as inhibitors; 15% of 420,000 active; note: potency is the fitted concentration of half-maximal effect; % is set by controls: 0 for no effect and ±100 for the full control effect; nearly all actives have a fitted effect of over 55% in size
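Cells were dispensed at 400 per well, compounds added by pin tool, plates incubated ≥48 hr at 37 °C, then CellTiter-Glo added for 30 min at room temperature before luminescence reading. Line: DT40 Tdp1-/- complemented with hTDP1; camptothecin omitted.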
TDP1 block: TDP1 (human) enzyme inhibition | 0.28% of 350,000 active | Q9NUW8 | Potency, µM (series often up to 130 µM), without a hit: top-dose activity change, negative = inhibition, most hits filed as inhibitors | recombinant TDP1, AlphaScreen DNA substrate cleavage; note: potency is the fitted concentration of half-maximal effect; % is set by controls: 0 for no effect and ±100 for the full control effect; nearly all actives have a fitted effect of over 40% in size
Target sequence (Q9NUW8 whole entry, looked up): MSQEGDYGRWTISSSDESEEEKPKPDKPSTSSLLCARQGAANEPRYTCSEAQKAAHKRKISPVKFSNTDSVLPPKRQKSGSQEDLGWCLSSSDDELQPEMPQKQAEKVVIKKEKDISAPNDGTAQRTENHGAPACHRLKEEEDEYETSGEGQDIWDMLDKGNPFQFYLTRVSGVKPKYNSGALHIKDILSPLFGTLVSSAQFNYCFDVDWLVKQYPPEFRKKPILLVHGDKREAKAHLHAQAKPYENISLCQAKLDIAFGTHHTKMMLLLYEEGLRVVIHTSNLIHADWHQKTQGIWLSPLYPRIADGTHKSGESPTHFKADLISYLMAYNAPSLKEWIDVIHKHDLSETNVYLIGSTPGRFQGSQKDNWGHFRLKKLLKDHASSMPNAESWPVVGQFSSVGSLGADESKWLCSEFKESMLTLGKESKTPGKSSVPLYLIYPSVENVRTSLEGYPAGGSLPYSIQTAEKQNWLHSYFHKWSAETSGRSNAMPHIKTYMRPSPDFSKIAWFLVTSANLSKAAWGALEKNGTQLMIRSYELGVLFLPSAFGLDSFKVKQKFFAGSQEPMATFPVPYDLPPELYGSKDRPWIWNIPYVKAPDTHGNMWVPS
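Enzyme-compound mixtures sat 15 min at room temperature, followed by a 5 min reaction with 15 nM final substrate and 10 min with AlphaScreen beads. Recombinant human Tdp1 was used at 1 nM final.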
Active calls of the source: *; ? = inconclusive; . = no result shown; [ ] = dose if it differs, or a comment. Unless noted, calls come from the whole dose curve; as a rule, active = well fitted curve in the direction sought with a large enough effect; inconclusive = small, poorly fitted or top-dose-only effect, or another doubt; inactive = no such curve, though single readings can be large; an effect the other way counts as inactive or inconclusive.

SMILES	TGFb inhibitor	TDP1 cell CPT	HepG2 tox	IL-1B inflam inh	DT40 TDP1 no CPT	TDP1 block
O=C(c1cc2ccc3cccnc3c2[nH]1)N1CCN(c2ccc(Cl)cc2)CC1	1.3%	?	-4.1%	.	?	1.1%
COc1ccc(N2C(=O)C(F)(F)C2c2ccc(C)cc2)cc1OC (configuration not stated)	3.8%	28.4%	-1.9%	42.1	-17.0%	3.6%
CC1(OC(=O)c2ccc(Cl)nc2)C(=O)C=C2C=C3CCCN3C=C2C1=O (configuration not stated)	-0.1%	?	-20.0%	52.9	?	8.91µM*
CCn1c2ccccc2c2cc(CNCc3ccc(OC)cc3OC)ccc21	?	?	10µM*	-88.3*	10.3µM*	9.0%
CN(Cc1ccccc1)S(=O)(=O)c1ccc(Cl)c(C(=O)OCC(=O)NC2CCS(=O)(=O)C2)c1 (configuration not stated)	1.7%	-3.6%	0.5%	3.9	3.1%	2.3%
COc1ccc(CCC(C)N2CCOCC2)cc1 (configuration not stated)	11.9%	-10.7%	7.2%	37.5	-6.2%	.
CCCCNc1nc2sc3c(c2c(=O)n1-c1cccc(Cl)c1)CCN(C)C3	-15.0%	20.6µM*	-12.9%	-24.4	16.4µM*	.
O=C(CSc1cn(CC(=O)N2CCCC2)c2ccccc12)Nc1ccccc1C(F)(F)F	0.0%	?	-6.1%	.	?	-5.1%
Cc1cccc(-c2ccc3ncnc(NCc4cccnc4)c3c2)c1	?	.	-23.1%	.	.	2.0%
COc1ccc(C2CC(c3cccc(C)c3)n3nc(N)nc3N2)cc1 (configuration not stated)	-0.9%	?	-3.3%	-11.1	-2.9%	-10.9%
O=C(Nc1sc2c(c1C(=O)NCCCO)CCCC2)c1ccccc1	1.9%	-26.7%	-2.3%	-69.0*	-25.3%	.
CCCN(CCC)S(=O)(=O)c1ccc(C(=O)Nc2nnc(CSC)o2)cc1	1.8%	?	6.0%	86.0	?	6.0%
O=C(NCc1nnc(-c2cc3ccccc3[nH]2)o1)c1ccccc1	.	.	.	.	.	-2.4%
Cc1nc(SCC(=O)NCC2CCCO2)c2c(C)c(C)sc2n1 (configuration not stated)	3.9%	5.7%	-2.9%	11.2	-0.5%	-5.6%
COc1ccc(-c2cn3c(n2)sc2cc(C(=O)Nc4c(C)cccc4C)ccc23)cc1	?	13µM*	-25.2%	.	9.2µM*	-3.9%
Cc1cccc(Cc2cnc(N3C(=N)SC(c4ccccc4)C3=O)s2)c1 (configuration not stated)	?	29.1µM*	-9.2%	28.8	25.9µM*	6.9%
O=C(O)Cn1ccnc1[N+](=O)[O-]	2.8%	-2.8%	2.5%	17.3	-2.5%	.
CCOC(=O)C1CCCN(C(=O)CCNS(=O)(=O)c2cc(Br)cnc2N)C1 (configuration not stated)	-0.1%	5.6%	5.5%	2.3	6.6%	0.9%
Cc1[nH]c2ccccc2c1/C=N/Nc1nc2ccccc2[nH]1	?	?	-3.0%	-105.4*	?	-7.7%
CC(C)(C)C(=O)Nc1nc2c(s1)CN(Cc1ccccc1)CC2	11.5%	?	-33.3%	-12.3	18.4µM*	9.2%
COC(=O)c1c(NC(C)=O)sc2c1CCN(Cc1ccccc1)C2	5.4%	-3.6%	-18.9%	14.7	-19.1%	.
O=C(CCl)Nc1cccc(S(=O)(=O)NC2=NCCCCC2)c1	?	3.66µM*	11.2µM*	-99.3*	5.17µM*	0.8%
CCc1ccc(S(=O)(=O)c2nnn3c2nc(N2CCCC2)c2sccc23)cc1	12.6%	-14.8%	4.6%	.	-1.6%	2.6%
COc1cc2nc(N3CCCN(C)CC3)nc(N3CCN(C)CC3)c2cc1OC	.	14.1µM*	.	.	15.8µM*	.
O=C(C[C@@H]1C/C=C/CC[C@H](Cc2ccc(F)cc2)C(=O)O[C@H](c2ccccc2)CNC1=O)NCCO	-4.2%	-0.6%	-7.5%	-2.0	-10.1%	0.1%
SMILES	TGFb inhibitor	TDP1 cell CPT	HepG2 tox	IL-1B inflam inh	DT40 TDP1 no CPT	TDP1 block
CC1(C(=O)NS(=O)(=O)c2ccc(C#N)cc2)CCN1C(=O)C1CCCCC1 (configuration not stated)	32.5%	5.4%	13.9%	8.9	-3.0%	.
CN1CCN(c2ccccc2NC(=O)c2ccc(-c3cccc([N+](=O)[O-])c3)o2)CC1	-2.7%	?	-15.6%	0.0	14.6µM*	2.7%
Nc1nnc(SCC(=O)Nc2sc3c(c2C(=O)c2ccccc2)CCCC3)s1	-12.5%	?	16.4%	-2.5	16.4µM*	-2.3%
CC1CC(OC(=O)c2ccccc2O)CC(C)(C)C1 (configuration not stated)	.	-14.5%	.	.	-18.1%	6.2%[56.1 µM]
COC(=O)c1ccc2nc(-c3cccc(Br)c3)c(Cc3ccccc3)n2c1	.	?	.	29.9	23.1µM*	.
COc1ccc(NC(=O)CN2CCC(C)CC2)c([N+](=O)[O-])c1	0.5%	8.2µM*	-18.9%	?	8.2µM*	4.1%
COc1ccc(-c2cc(=O)c3ccc(F)cc3[nH]2)cc1	.	.	.	.	.	6.1%[234 µM]
COc1ccc(C2=Nc3ccccc3OC2)cc1	?	25.9µM*	-30.0%	25.1	14.6µM*	3.9%
Cn1cccc1-c1cc(C(=O)N/N=C/c2ccccc2Cl)[nH]n1	-6.3%	-20.7%	-3.7%	?	-19.9%	-14.5%
